Results: PubChem BioAssay AID1159580 (chemical genetic matrix, 2015)
Several values for one entry are separate records, joined by “and”; a condition that tells them apart may be missing. Equal entries are not always repeated. The whole screen tested about 5,500 compounds, of which about 2,000 (36%) were called active. About 18% were inconclusive and are not listed. No stated cut-off is given here; in the data, active means normalized growth mostly below about 0.91 (no sharp cut-off); inconclusive means no clear call, values can overlap the other calls; inactive means mostly above about 0.92. The list shows a part of the results.

Test: chemical genetic growth profiling, strain panel (AID 1159580);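 further: tested at 20 µM; growth read once vehicle control cultures reached saturation at 30 °C; 1 = growth at the plate median or of vehicle wells; lower values mean less growth of the strain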
Conditions: S. cerevisiae deletion strains, growth OD

Measured: normalized growth

CCn1nc(C(=O)O)c(=O)c2cc3c(cc21)OCO3
inactive: locus YAL013W, strain DEP1, hits give low values 1.01 | locus YAL021C, strain ccr4, hits give low values 1 | locus YAL026C, strain drs2, hits give low values 0.999 | locus YAL030W, strain snc1, hits give low values 1.01 | locus YAL040C, strain CLN3, hits give low values 0.955 | locus YBL061C, strain skt5, hits give low values 1.02 | locus YBR009C, strain hhf1, hits give low values 0.989 | locus YBR021W, strain FUR4, hits give low values 1.03 | locus YBR023C, strain chs3, hits give low values 1.03 | locus YBR171W, strain sec66, hits give low values 1 | locus YBR229C, strain ROT2, hits give low values 1.01 | locus YBR231C, strain swc5, hits give low values 1.03 | locus YBR279W, strain paf1, hits give low values 1 | locus YCL011C, strain gbp2, hits give low values 0.987 | locus YCL016C, strain dcc1, hits give low values 0.99 | locus YCL029C, strain bik1, hits give low values 1.01 | locus YCL069W, strain vba3, hits give low values 1.01 | locus YCR088W, strain abp1, hits give low values 1 | locus YDL005C, strain med2, hits give low values 0.998 | locus YDL035C, strain GPR1, hits give low values 1 | locus YDL040C, strain nat1, hits give low values 1.01 | locus YDL074C, strain BRE1, hits give low values 1.04 | locus YDL101C, strain DUN1, hits give low values 1.01 | locus YDL134C, strain PPH21, hits give low values 1 | locus YDL185W, strain tfp1, hits give low values 1.03 | locus YDL192W, strain arf1, hits give low values 1.03 | locus YDR001C, strain nth1, hits give low values 0.996 | locus YDR069C, strain doa4, hits give low values 1.02 | locus YDR101C, strain arx1, hits give low values 0.992 | locus YDR137W, strain rgp1, hits give low values 0.949 | locus YDR150W, strain NUM1, hits give low values 1.01 | locus YDR159W, strain sac3, hits give low values 0.959 | locus YDR162C, strain NBP2, hits give low values 1.01 | locus YDR195W, strain ref2 1.01 | locus YDR297W, strain sur2, hits give low values 1.01 | locus YDR318W, strain mcm21, hits give low values 1.02 | locus YDR334W, strain swr1, hits give low values 1 | locus YDR335W, strain msn5, hits give low values 1.01 | locus YDR363W, strain ESC2, hits give low values 0.967 | locus YDR388W, hits give low values 1.02 | locus YDR392W, strain spt3, hits give low values 0.987 | locus YDR502C, strain sam2, hits give low values 1.02 | locus YEL003W, strain gim4, hits give low values 1.02 | locus YEL037C, strain rad23, hits give low values 1.01 | locus YEL061C, strain CIN8 (second series), hits give low values 1.01 | locus YEL061C, strain CIN8, hits give low values 1.01 | locus YER002W, strain NOP16, hits give low values 1.02 | locus YER015W, strain faa2, hits give low values 1.02 | locus YER016W, strain bim1, hits give low values 0.996 | locus YER110C, hits give low values 1.02 | locus YER111C, strain swi4, hits give low values 1 | locus YER155C, strain BEM2 (second series), hits give low values 1.06 | locus YER155C, strain BEM2, hits give low values 0.999 | locus YER167W, strain BCK2, hits give low values 0.993 | locus YFR010W, strain ubp6, hits give low values 1.03 | locus YGL078C, strain dbp3, hits give low values 1.01 | locus YGL086W, strain mad1, hits give low values 1 | locus YGL167C, strain pmr1, hits give low values 1.03 | locus YGL173C, strain kem1, hits give low values 1.01 | locus YGL227W, strain vid30, hits give low values 1.01 | locus YGL240W, strain doc1, hits give low values 1.03 | locus YGL248W, strain PDE1, hits give low values 1.03 | locus YGL253W, strain hxk2, hits give low values 1.01 | locus YGR078C, strain PAC10, hits give low values 1.02 and 1.01 | locus YGR135W, strain pre9, hits give low values 1.04 | locus YGR252W, strain gcn5, hits give low values 1.05 | locus YHR013C, strain ard1, hits give low values 1 | locus YHR027C, strain rpn1, hits give low values 1.01 | locus YHR030C, strain SLT2, hits give low values 1.01 and 0.999 | locus YHR079C, strain IRE1 (second series), hits give low values 1.01 | locus YHR079C, strain IRE1, hits give low values 0.999 | locus YHR094C, strain hxt1, hits give low values 1.01 | locus YHR129C, strain ARP1, hits give low values 1 | locus YHR142W, strain chs7, hits give low values 1.01 | locus YHR200W, strain rpn10, hits give low values 1.03 | locus YIL066C, strain RNR3, hits give low values 1.01 | locus YIL073C, strain SPO22, hits give low values 1.04 | locus YIL125W, strain kgd1, hits give low values 1.01 | locus YIR030C, strain dcg1, hits give low values 1.01 | locus YJL092W, strain hpr5, hits give low values 1.02 | locus YJL095W, strain BCK1 (second series), hits give low values 1.02 | locus YJL095W, strain BCK1, hits give low values 1.04 and 0.983 | locus YJL115W, strain asf1, hits give low values 1.01 | locus YJL129C, strain trk1, hits give low values 1.02 | locus YJL134W, strain LCB3, hits give low values 1.01 | locus YJL154C, strain vps35, hits give low values 1.02 | locus YJL164C, strain tpk1, hits give low values 1 | locus YJL166W, strain qcr8, hits give low values 1.05 | locus YJL168C, strain set2, hits give low values 1.02 | locus YJL187C, strain SWE1 (second series), hits give low values 1.03 | locus YJL187C, strain SWE1, hits give low values 1.02 | locus YJR043C, strain POL32, hits give low values 0.999 | locus YJR066W, strain TOR1, hits give low values 0.974 | locus YJR075W, strain HOC1, hits give low values 1.03 | locus YKL009W, strain mrt4, hits give low values 1.03 | locus YKL068W, hits give low values 0.999 | locus YKL085W, strain MDH1 (second series), hits give low values 1.03 | locus YKL085W, strain MDH1, hits give low values 1.03 | locus YKL160W, strain elf1, hits give low values 1.02 | locus YKR001C, strain vps1, hits give low values 1 | locus YKR026C, strain gcn3, hits give low values 0.993 | locus YKR091W, strain srl3, hits give low values 1.02 | locus YLL001W, strain dnm1, hits give low values 1.02 | locus YLL026W, hits give low values 1 | locus YLL041C, strain sdh2, hits give low values 1.01 | locus YLR027C, strain aat2, hits give low values 1 | locus YLR039C, strain RIC1, hits give low values 0.967 | locus YLR058C, strain SHM2, hits give low values 1.02 | locus YLR102C, strain apc9, hits give low values 1.01 | locus YLR113W, strain HOG1, hits give low values 1 | locus YLR221C, strain rsa3, hits give low values 1.02 | locus YLR258W, strain gsy2, hits give low values 1.01 | locus YLR262C, strain YPT6 (second series), hits give low values 0.964 | locus YLR262C, strain YPT6, hits give low values 0.978 | locus YLR268W, strain sec22, hits give low values 1.02 | locus YLR320W, strain mms22, hits give low values 1 | locus YLR330W, strain CHS5, hits give low values 1.01 | locus YLR342W, strain FKS1 (second series), hits give low values 1.01 | locus YLR342W, strain FKS1, hits give low values 1.02 | locus YLR357W, strain rsc2, hits give low values 1.02 | locus YLR370C, strain arc18, hits give low values 1.02 | locus YLR371W, strain rom2, hits give low values 1.01 | locus YLR384C, strain iki3, hits give low values 1.01 | locus YLR418C, strain cdc73, hits give low values 1.07 | locus YML016C, strain PPZ1, hits give low values 1.01 | locus YML032C, strain rad52, hits give low values 1.03 | locus YML120C, strain ndi1, hits give low values 1 | locus YML124C, strain tub3, hits give low values 1.02 | locus YMR058W, strain fet3, hits give low values 1.01 | locus YMR078C, strain ctf18, hits give low values 1.02 | locus YMR125W, strain sto1, hits give low values 1.02 | locus YMR129W, hits give low values 1.01 | locus YMR205C, strain PFK2, hits give low values 1.02 | locus YMR223W, strain ubp8, hits give low values 1.03 | locus YMR231W, strain pep5, hits give low values 1.01 | locus YMR307W, strain GAS1, hits give low values 1.06 | locus YNL067W, strain RPL9B, hits give low values 1.03 | locus YNL071W, strain lat1, hits give low values 1 | locus YNL153C, strain GIM3, hits give low values 1.02 | locus YNL175C, strain NOP13, hits give low values 0.997 | locus YNL183C, strain NPR1, hits give low values 0.928 | locus YNL197C, strain WHI3, hits give low values 0.994 | locus YNL209W, strain ssb2, hits give low values 1 | locus YNL224C, strain SQS1, hits give low values 0.99 | locus YNL233W, strain BNI4, hits give low values 1.02 | locus YNL248C, strain rpa49, hits give low values 0.952 | locus YNL250W, strain rad50, hits give low values 1.02 | locus YNL271C, strain bni1, hits give low values 1.02 | locus YNL298W, strain CLA4, hits give low values 1.02 | locus YNL307C, strain MCK1, hits give low values 1.03 | locus YNL322C, strain KRE1 (second series), hits give low values 1.01 | locus YNR049C, strain mso1, hits give low values 1.01 | locus YNR052C, strain pop2, hits give low values 1.01 | locus YOL012C, strain htz1 1.6 | locus YOL147C, strain pex11, hits give low values 1.01 | locus YOR001W, strain rrp6, hits give low values 1.03 | locus YOR061W, strain CKA2, hits give low values 1.01 | locus YOR069W, strain VPS5, hits give low values 1.01 | locus YOR070C, strain gyp1, hits give low values 1 | locus YOR080W, strain dia2, hits give low values 1.03 | locus YOR083W, strain WHI5 (second series), hits give low values 0.976 | locus YOR083W, strain WHI5, hits give low values 1.05 | locus YOR106W, strain vam3, hits give low values 1.02 | locus YOR136W, strain idh2, hits give low values 1.02 | locus YOR144C, strain elg1, hits give low values 1.01 | locus YOR184W, strain ser1, hits give low values 1.03 | locus YOR231W, strain MKK1, hits give low values 1 | locus YOR265W, strain rbl2, hits give low values 1 | locus YOR270C, strain vph1, hits give low values 1.02 | locus YOR290C, strain snf2, hits give low values 1 | locus YOR316C, strain cot1, hits give low values 1.02 | locus YPL051W, strain arl3, hits give low values 1.02 | locus YPL055C, strain LGE1, hits give low values 1.04 and 1.01 | locus YPL078C, strain atp4, hits give low values 1.03 | locus YPL106C, strain sse1, hits give low values 0.989 | locus YPL240C, strain hsp82, hits give low values 0.999 | locus YPL241C, strain CIN2, hits give low values 1.01 | locus YPL256C, strain CLN2, hits give low values 0.998 | locus YPR119W, strain clb2, hits give low values 1.02 | locus YPR141C, strain kar3, hits give low values 1.01 | locus YPR163C, strain tif3, hits give low values 1.02 | locus YPR167C, strain met16, hits give low values 1.01 | strain wtn01, hits give low values 1.02
